# Pf growth 48h – inhibits P. falciparum growth in the first generation, 48 h; P. falciparum luciferase growth in erythrocytes, 48 h; Potency, µM (top dose mostly 28.7 µM), inactives show at the top dose activity change, negative = inhibition, actives largely listed as inhibitors; 310,000 compounds, 5.9% hits; AID 504832; note: % is set by controls: 0 for no effect and ±100 for the full control effect
#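 Parasite viability was followed by luminescence of a genomically integrated firefly luciferase. Cultures held 0.1% parasitemia at 2% hematocrit (final), incubated under 5% CO2 at 37 C.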
# AMA1 RON2 block – disrupts binding of P. falciparum AMA1 to RON2. AlphaScreen AMA1-biotinylated RON2 peptide binding. Potency, µM (doses to about 58.2 µM), without a hit: at the highest dose activity change, negative = inhibition, usual class: inhibitors. 360,000 compounds, 0.2% hits. AID 720542;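 note: 0% = vehicle wells and -100% = peptide control; nearly all actives have a fitted effect of over 45% in size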
#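 AMA1 (3D7) with his tag at 25 nM final met compounds first, then biotinylated RON2 peptide at 25 nM; detection used donor plus acceptor beads, 10 µg/mL apiece, read by AlphaScreen after 30 min at room temperature.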
# NS1 function inh – influenza NS1 inhibition. Potency, µM (doses to about 46.1 µM), for the others: at the top dose activity, positive = more growth. 270,000 compounds, 0.4% hits. AID 2326; calls by dose curve; note: actives are rising curves; nearly all actives have a fitted effect of over 50% in size
#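 In this qHTS, NS1 from influenza A is expressed in budding yeast, where it slows growth. Cells are switched from glucose to 2% galactose medium (pH 6.0, -URA), treated with compound, and growth recovery is read at OD600.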
# Pf growth 96h – inhibits malaria parasite growth, 96 h | Potency, µM (top dose mostly 28.7 µM), inactives show top-dose activity change, negative = inhibition, usual class: inhibitors | P. falciparum luciferase reporter growth, 96 h | 320,000 compounds, 6.9% hits; note: % is set by controls: 0 for no effect and ±100 for the full control effect
#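 Two parasite generations (96 h, 37 C, 5% CO2) of compound exposure in infected erythrocytes (0.05% parasitemia, 2% hematocrit). Luciferase-reporter P. falciparum; decreased luminescence indicates inhibited growth, aimed at apicoplast-acting delayed death.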
# Sm TGR inh – S. mansoni TGR enzyme inhibition | Q962Y6 | purified TGR, DTNB reduction, TNB absorbance 405 nm | Potency, µM (series often up to 114 µM), for the others: top-dose activity change, negative = inhibition, actives largely listed as inhibitors | 360,000 compounds, 3% hits | AID 485364; note: % is set by controls: 0 for no effect and ±100 for the full control effect; nearly all actives have a fitted effect of over 60% in size
#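 Kinetic colorimetric format: TGR-catalysed, NADPH-driven DTNB reduction monitored via TNB absorbance. Enzyme dispensed at 20 nM; compound exposure 15 min at room temperature before reaction start.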
# The depositor's hits bear a star; ? = inconclusive; . = not tested or not shown; [ ] = another dose, or the depositor's remark. This is a sample that favours compounds with a hit; in the whole collection about 11% have one here. Unless noted, calls come from the whole dose curve; as a rule, active = well fitted curve in the direction sought with a large enough effect; inconclusive = small, poorly fitted or top-dose-only effect, or another doubt; inactive = no such curve, though single readings can be large; an effect the other way counts as inactive or inconclusive. Potency is the fitted concentration of half-maximal effect.
SMILES,Pf growth 48h,AMA1 RON2 block,NS1 function inh,Pf growth 96h,Sm TGR inh
CC(=O)COC(=O)c1cccc(N2C(=O)C3C4C=CC(C4)C3C2=O)c1 (stereo not given),-7%,7%,-18%,13µM*,-2%
Brc1cccc(C2Nc3cccc4cccc(c34)N2)c1,?,-2%,3%,?,11µM*
OC(COc1ccc(Cl)cc1Cl)Cn1ccnc1 (stereo not given),.,12%,3%,-13%,7%
Cc1ccccc1NC(=O)c1cccc(N2C(=O)C3C4CCC(C4)C3C2=O)c1 (stereo not given),-13%,7%,7%,.,0%
CCCCN(CCCC)NC(=O)c1ccccc1,18%,4%,.,?,5%
CCOc1ccc(NC(=S)/C(=C(\[O-])c2ccc(C)c([N+](=O)[O-])c2)[n+]2ccccc2)cc1,?,-4%,2%,.,-7%
CC1(C)Cc2nc3sc4c(SCC(=O)O)ncnc4c3cc2CO1,0.83µM*,-7%,-6%,?,-16%
O=C(CN1CCN(c2cccc(Cl)c2)CC1)Nc1ccc([N+](=O)[O-])cc1C(=O)Nc1ccccc1F,?,5%,25%,31%,5%
O=C(CSc1nc2ccccc2c(=O)n1-c1ccccc1)N/N=C/C=C/c1ccccc1[N+](=O)[O-],9.3µM*,58%,.,?,1%
O=C1NCCN(Cc2cccc(Oc3ccccc3)c2)C1CC(=O)N1CCCCC1 (stereo not given),-28%,7%,3%,-12%,?
CCOC(=O)CCC(=O)NCc1ccc2[nH]c(C)cc2c1,?,1%,10%,?,50µM*
Cc1[nH]c2ccccc2c1C(=O)CNc1nccs1,-27%,12%,5%,?,-5%
Fc1ccc(-c2csc3ncnc(N4CCc5ccccc5C4)c23)cc1,?,-19%,-23%,?,-9%
CCOc1ccc2ncc(S(=O)(=O)c3ccccc3)c(N3CCC4(CC3)OCCO4)c2c1,13µM*,.,1%,10µM*,-9%
COc1ccc(-c2cc(-c3ccccc3)nc(N3CCCC3)n2)cc1OC,9.3µM*,52%,12%,0%,-11%
Cc1cccc(N(C)S(=O)(=O)c2ccc(-c3cc(C)no3)s2)c1,30%,24%,-17%,32%,3%
Cc1ccccc1Cn1c(NC2CCCC2)nc2c1c(=O)[nH]c(=O)n2C,-1%,-6%,9%,?,1%
COc1ccc(NC(=O)CN(C)S(=O)(=O)c2ccc3c(c2)CC(C)N3C(C)=O)c(OC)c1 (stereo not given),?,1%,5%,7.4µM*,2%
CCCCN(CCCC)CC(O)Cn1cc(/C=C/C(=O)c2ccccc2)c2ccccc21 (stereo not given),.,.,.,.,6%
COc1ccc2c(c1)c(C(O)CN1CCC3(CC1)OCCO3)c(C)n2C (stereo not given),?,.,?,.,25µM*
CCCCCCCCCCCCCCCC[n+]1cccc(C(=O)N(CC)CC)c1,5.2µM*,0%,-31%,2.6µM*,0%
CCCN(CCC)S(=O)(=O)c1ccc(NC(=O)c2cc(C(=O)OC)cc([N+](=O)[O-])c2)cc1,?,-4%,3%,1.9µM*,16%
Cc1ccc(C2=NCCn3c2c2ccc([N+](=O)[O-])cc2[n+]3[O-])cc1,?,10%,.,?,?
CCOC(=O)[C@@H]1[C@H]2COc3ccccc3[C@@H]2N2C(=O)N(c3ccc(Br)cc3)C(=O)[C@@]12C,.,1%,.,.,.
Cc1cc(N/N=C/c2ccc(O)cc2)c2cccc(C)c2n1,0.37µM*,-14%,-3%,9.3µM*,-21%
SMILES,Pf growth 48h,AMA1 RON2 block,NS1 function inh,Pf growth 96h,Sm TGR inh
CC(C)NC(=O)c1sc2ncccc2c1-n1cccc1,.,.,.,.,1%
COC(=O)c1ccc(OC(=O)CS(=O)c2ccccc2[N+](=O)[O-])cc1 (stereo not given),34%,3%,-31%,-32%,22µM*
O=S(=O)(/N=C(\c1ccc(Cl)cc1)N1CCOCC1)c1ccccc1,1%,0%,-9%,51%,-4%
Fc1ccc(CN2CCN(c3ncnc4scc(-c5ccccc5)c34)CC2)cc1,?,0%,-8%,10µM*,-9%
Cc1ccc(OCCCCn2c(-c3ccc(Cl)cc3)nc3ccccc3c2=O)cc1,.,.,.,.,1%
COc1ccc(CCn2c(C)cc(C(=O)CN3C(=O)C(=O)N(C4CCCC4)C3=O)c2C)cc1OC,9.3µM*,-16%,.,?,1%
CCNC(=S)Nc1sc2c(c1C#N)CCC(C)C2 (stereo not given),?,-11%,-65%,5.9µM*,-28%
CCC(=O)N1CCc2cc(Br)cc(S(=O)(=O)N3CCCCCC3)c21,2.9µM*,-6%,-32%,?,-18%
CCOC(=O)c1c(NC(=O)CSc2nnnn2-c2ccccc2OCC)sc2c1CC(C)(C)NC2(C)C,10µM*,-8%,.,8.3µM*,5%
COc1ccc(S(=O)(=O)NCCc2cn3ccsc3n2)cc1,.,.,.,.,-10%
Cc1ccc(NS(=O)(=O)c2ccc(NC(=O)N3CCCCC3)cc2)cc1,?,-2%,8%,1.5µM*,7%
O=C(Nc1ccccc1)c1ccccc1Oc1ccc(C(F)(F)F)cc1[N+](=O)[O-],-14%,-3%[2.32 µM],-31%,17%,1%
CCOP(=S)(OCC)SCC(=O)NC(C)(CC)C(=O)O (stereo not given),.,-2%,2%,7.4µM*,7%
CSc1cccc(CN2CCC(CO)(Cc3ccccc3)CC2)c1,?,-11%,3%,?,16%
Cc1cccc([C@H](NC(=O)OC(C)(C)C)C(=O)OC(C)(C)C)c1,-8%,11%,.,?,-7%
Cc1cccc(NC(=O)CSc2ccc(-c3ccco3)nn2)c1,18%,-15%,-3%,26%,20µM*
CCn1c(Cc2ccccc2)nnc1SCC(=O)Nc1cc(C)on1,-14%,3%,-2%,8.3µM*,6%
Fc1ccc(C2=CC(c3ccc(Br)o3)n3ncnc3N2)cc1 (stereo not given),-7%,11%,-12%,37%,20µM*
CC(=O)c1ccc(NC(=S)Nc2cccc(Cl)c2C)cc1,16%[5.75 µM],42%,.,-16%,35µM*
CC(=O)c1cccc(NC(=O)c2nc(-c3ccccc3)n(-c3cccc(Cl)c3)n2)c1,.,.,.,.,-3%
CCOC(=O)C1CCN(c2cc3c(cc2NC(=O)c2ccc(F)cc2)n(C)c(=O)n3C)CC1,12µM*,-7%,9%,-25%,-2%

# Compound activity as filed in PubChem.
